PLCb3 inh = inhibitors of human phospholipase C beta3; Q01970; inhibition, % at 12.2 µM; Purified PLC-beta3, fluorogenic substrate, fluorescence; 370,000 compounds, 0.18% hits
KLK7 zymogen act = activators of human kallikrein-7 zymogen | P49862 | purified proKLK7, EDANS-DABCYL substrate fluorescence; 100% is mature enzyme control, 0% vehicle | activation, % at 7 µM | 370,000 compounds, 0.9% hits | AID 652039;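 active means activation above the mean of all tested compounds plus 3 SD, computed per campaign excluding outliers beyond control limits, cut at about 13% in these data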
PLC-gamma1 inh = blocks human PLC-gamma1 enzyme activity. P19174. purified PLC-gamma1, fluorogenic substrate, fluorescence. inhibition, % at 12.2 µM. 370,000 compounds, 0.84% hits; in the data active means inhibition above about 9.5%
ADAM10 inh = ADAM10 inhibition, QFRET primary screen; O14672; inhibition, % at 7 µM; recombinant ADAM10, EDANS/DABCYL FRET peptide cleavage, 3 h; 370,000 compounds, 0.62% hits;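 active means inhibition above a per-campaign cutoff equal to the mean of compounds falling between control-based bounds plus 3 SD, cut at about 20% in these data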
Target sequence (O14672 214-748 limits assumed): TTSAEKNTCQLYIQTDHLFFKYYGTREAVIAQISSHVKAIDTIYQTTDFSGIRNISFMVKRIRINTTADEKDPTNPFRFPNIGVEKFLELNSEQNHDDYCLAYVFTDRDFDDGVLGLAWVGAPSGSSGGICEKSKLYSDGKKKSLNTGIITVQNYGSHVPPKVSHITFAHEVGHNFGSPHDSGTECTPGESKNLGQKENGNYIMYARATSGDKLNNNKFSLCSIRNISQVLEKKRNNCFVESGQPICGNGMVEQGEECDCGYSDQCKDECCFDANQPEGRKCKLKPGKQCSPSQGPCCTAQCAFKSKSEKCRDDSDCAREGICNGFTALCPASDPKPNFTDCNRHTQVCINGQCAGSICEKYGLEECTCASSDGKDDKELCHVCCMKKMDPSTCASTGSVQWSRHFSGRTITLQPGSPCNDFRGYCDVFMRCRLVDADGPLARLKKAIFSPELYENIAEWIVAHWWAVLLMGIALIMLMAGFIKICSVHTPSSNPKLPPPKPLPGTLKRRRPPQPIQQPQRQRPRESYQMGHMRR
ADAM17 inh = ADAM17 inhibition, QFRET primary screen; P78536; recombinant ADAM17, EDANS/DABCYL FRET peptide cleavage; inhibition, % at 6.95 µM; 370,000 compounds, 0.83% hits;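 active means inhibition above the mean of compounds lying between control limits plus 3 SD, set per campaign, cut at about 8.5% in these data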
PLCgamma1 ctr = counter-screen for PLC-beta3 inhibitors: inhibitors of human PLC-gamma1. AID 743258. shares compounds with PLC-gamma1 inh. 3,300 compounds, 3.1% hits. purified PLC-gamma1, fluorogenic substrate, fluorescence. inhibition, % at 12.3 µM; in the data active means inhibition above about 9.5%
PLCbeta3 conf = confirmation of human PLC-beta3 inhibitors. shares compounds with PLC-gamma1 inh. purified PLC-beta3, fluorogenic substrate fluorescence. inhibition, % at 12.3 µM. 3,300 compounds, 1% hits
Large screens that a line does not name were inactive (follow-up assays come after a bar, where shown). Sampled rows, rich in hits. Any-hit rate of the full collection: about 2.9%. Unless noted, no stated cut-off is given here; in the data, active means inhibition above about 11%; inactive means the rest.

Cc1cc(N2CCN(C)CC2)nc2ccc(NC(=O)CCC3CCCC3)cc12	none
O=C(NCCc1ccncc1)C(F)(F)F	PLC-gamma1 inh 11 | PLCgamma1 ctr inactive | PLCbeta3 conf inactive
COc1ccc(C2C3=C(CC(C)(C)CC3=O)Nc3nc(C)nn32)cc1OC (stereo not drawn)	none
CC(=O)NCCCNS(=O)(=O)c1ccc(C)cc1	none
C(=N\N1CCN(c2ccccn2)CC1)/c1ccccn1	PLC-gamma1 inh 9.7 | PLCgamma1 ctr inactive | PLCbeta3 conf inactive
NC(=O)COC(=O)CCCc1nc2ccccc2s1	PLCb3 inh 11, PLC-gamma1 inh 12 | PLCgamma1 ctr inactive | PLCbeta3 conf inactive
CCC(=O)c1ccc(OCC(O)CN2CCN(S(=O)(=O)N3CCCCC3)CC2)cc1 (stereo not drawn)	PLC-gamma1 inh 9.6 | PLCgamma1 ctr inactive | PLCbeta3 conf inactive
Cc1cc(C)n(CC(=O)NNC(=O)C2CC(=O)N(Cc3ccccc3Cl)C2)n1 (stereo not drawn)	PLC-gamma1 inh 12 | PLCgamma1 ctr inactive | PLCbeta3 conf inactive
C[C@@H]1ON(C)[C@H]2C[C@H]3c4[nH]c5c(-c6ccccc6F)cccc5c4CCN3C[C@@H]12	none

Screening results (PubChem BioAssay)
